Source: PubChem
HEK cytotox – cytotoxic compounds in HEK 293 cells | HEK 293 viability, ATP luminescence (CellTiter-Glo), 48-72 h | hit rate 6.6% among 94,000 | Potency, µM (doses to about 115 µM), for the others: top-dose activity change, negative = cytotoxicity, most hits filed as inhibitors | AID 1345083; note: % is set by controls: 0 for no effect and ±100 for the full control effect; nearly all actives have a fitted effect of over 60% in size
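Read-out: CellTiter-Glo ATP luminescence. Cells: HEK 293, 250 cells/well. Exposure: 48 or 72 hr, 37 degree Celsius.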
FLuc inh-1 – Photinus pyralis luciferase inhibition | purified P. pyralis luciferase, luminescence, biochemical | Potency, µM (doses to about 115 µM), usual class: inhibitors | hit rate 2.5% among 76,000 | P08659; note: % is set by controls: 0 for no effect and ±100 for the full control effect; nearly all actives have a fitted effect of over 65% in size
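Inhibitors were tested against purified firefly luciferase in a biochemical, low-substrate format (both substrates at 10uM) and luminescence measured with a CCD imager.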
GPT2 inh – GPT2 alanine aminotransferase inhibition; Recombinant GPT2, coupled pyruvate oxidase/HRP Amplex Red fluorescence; Potency, µM (doses to about 57.7 µM), without a hit: at the highest dose activity change, negative = inhibition, usual class: inhibitors; AID 1671188; hit rate 0.25% among 100,000; note: % is set by controls: 0 for no effect and ±100 for the full control effect; nearly all actives have a fitted effect of over 60% in size
Target sequence (Q8TD30 whole entry, looked up): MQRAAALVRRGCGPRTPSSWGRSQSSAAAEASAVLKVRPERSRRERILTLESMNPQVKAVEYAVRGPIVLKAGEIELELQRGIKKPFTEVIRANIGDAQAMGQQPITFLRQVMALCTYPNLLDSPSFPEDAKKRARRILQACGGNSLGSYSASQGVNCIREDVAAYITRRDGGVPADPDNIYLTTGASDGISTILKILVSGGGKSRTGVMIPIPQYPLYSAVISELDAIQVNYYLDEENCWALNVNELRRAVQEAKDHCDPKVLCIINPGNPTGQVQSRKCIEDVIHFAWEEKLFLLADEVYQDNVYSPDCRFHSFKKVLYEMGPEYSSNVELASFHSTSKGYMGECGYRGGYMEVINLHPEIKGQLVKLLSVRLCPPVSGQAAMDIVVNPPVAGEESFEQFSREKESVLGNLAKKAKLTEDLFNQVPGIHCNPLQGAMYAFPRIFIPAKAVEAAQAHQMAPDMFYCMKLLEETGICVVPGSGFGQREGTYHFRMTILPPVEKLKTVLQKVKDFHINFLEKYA
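Fluorescence read-out: pyruvate from GPT2 turnover coupled to pyruvate oxidase, HRP and Amplex Red (0.2mM ThPP, 0.2U/mL PO and HRP, 50uM Amplex final). Substrates 250uM a-KG, 2mM L-alanine; enzyme 10ng/uL; 30 min RT.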
hNpr1 antagonist – blocks ANP-stimulated signaling of human Npr1 receptor; P16066; HEK293 hNpr1 GloSensor cGMP, ANP-stimulated luminescence; Potency, µM (series often up to 46.3 µM), inactives show at the highest dose activity change, negative = inhibition, hits mostly inhibitors; hit rate 1.6% among 76,000; calls by dose curve; note: % is set by controls: 0 for no effect and ±100 for the full control effect; nearly all actives have a fitted effect of over 60% in size
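HEK293 cells stably expressing human Npr1 and cGMP GloSensor pGS-40F, loaded 2 h with 2% GloSensor reagent, given compound 30 min at room temperature. Luminescence read before and 20 min after 0.1 nM hNppA.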
NIH3T3 tox – kills NIH 3T3 cells; hit rate 4.3% among 94,000; AID 1345082; Potency, µM (series often up to 96.7 µM), for the others: at the top dose activity change, negative = cytotoxicity, hits mostly inhibitors; NIH 3T3 viability, CellTiter-Glo ATP luminescence, 48-72 h; note: % is set by controls: 0 for no effect and ±100 for the full control effect; nearly all actives have a fitted effect of over 55% in size
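NIH 3T3 cells at 400 cells/well received 23 nL of compound by pintool and were incubated 48 or 72 h at 37 °C. Viability was read as ATP-coupled CellTiter-Glo luminescence.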
FLuc SDR no ATP – binders stabilizing firefly luciferase, without ATP; shares compounds with FLuc inh-1; Purified FLuc-C-HiBiT, Nano-Glo HiBiT luminescence, no ATP; Potency, µM (top dose mostly 32.7 µM), without a hit: at the top dose activation (signal gain), actives largely listed as activators; hit rate 7.8% among 1,300; AID 1963318; note: nearly all actives have a fitted effect of over 55% in size
FLuc SDR ATP – firefly luciferase binding stabilization, ATP added | shares compounds with FLuc inh-1 | purified FLuc-C-HiBiT + ATP, HiBiT complementation luminescence | Potency, µM (series often up to 32.7 µM), inactives show top-dose activation (gain of signal), usual class: activators | hit rate 8.7% among 1,300 | AID 1963319;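 note: signal reports ligand binding via conformational change of the enzyme rather than luciferase catalysis; % of control where 0% means no effect; nearly all actives have a fitted effect of over 55% in size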
FLuc inh-2 – blocks firefly luciferase enzymatic activity; shares compounds with FLuc inh-1; purified FLuc-C-HiBiT enzyme, luciferin luminescence; Potency, µM (doses to about 32.7 µM), for inactives: top-dose activity change, negative = inhibition, most hits filed as inhibitors; hit rate 42% among 1,300; AID 1963320; note: % is set by controls: 0 for no effect and ±100 for the full control effect; nearly all actives have a fitted effect of over 70% in size
* hit, by the source's call; [ ] = dose if it differs, or a comment. This is a sample that favours compounds with a hit; in the whole collection about 10% have one here. Unless noted, calls come from the whole dose curve; as a rule, active = well fitted curve in the direction sought with a large enough effect; inconclusive = small, poorly fitted or top-dose-only effect, or another doubt; inactive = no such curve, though single readings can be large; an effect the other way counts as inactive or inconclusive. Potency is the fitted concentration of half-maximal effect.

What do the screens show for `CN(C)CCN1CCN(c2cc(C3CC(N)C3)nc(N)n2)CC1` (stereo unspecified)?
HEK cytotox: 0%; FLuc inh-1: inactive; GPT2 inh: -2%; hNpr1 antagonist: 4%; NIH3T3 tox: -1%

What do the screens show for `O=C1CC(c2ccccc2)N(Cc2ccncc2)CCCN(C(=O)c2ccco2)CCN1` (stereo unspecified)?
HEK cytotox: 1%; FLuc inh-1: inactive; GPT2 inh: -14%; hNpr1 antagonist: 6%; NIH3T3 tox: -17%

How did COc1ccccc1CC(=O)N1CCCc2ncc(C(=O)Nc3nc(C)cs3)cc21 do in these assays?
HEK cytotox: inconclusive; FLuc inh-1: inactive; GPT2 inh: 2%[88.5 µM]; hNpr1 antagonist: -15%[70.6 µM]; NIH3T3 tox: inconclusive

Results for O=C(Cc1ccc2c(c1)OCCCO2)NC1CCCc2c1[nH]c1c(Cl)cccc21 (stereo unspecified) ?
HEK cytotox: inconclusive; FLuc inh-1: inactive; GPT2 inh: 2%; hNpr1 antagonist: -6%; NIH3T3 tox: inconclusive

How did O=C(CSc1nnc2ccccn12)Nc1cccc(-c2nc3ccccc3s2)c1 do in these assays?
FLuc SDR no ATP: 13%; FLuc SDR ATP: 9%; FLuc inh-2: -7%

How did COCCn1c(C)cnc1CC1CCCN(S(=O)(=O)c2ccccc2)C1 (stereo unspecified) do in these assays?
HEK cytotox: inconclusive; GPT2 inh: -23%; NIH3T3 tox: -33%

How did CC(CNC(=O)C1CCN(C(=O)c2ncn3c2COC(c2ccc(F)cc2)C3)CC1)c1ccccc1 (stereo unspecified) do in these assays?
HEK cytotox: -6%; FLuc inh-1: inconclusive; GPT2 inh: inactive; hNpr1 antagonist: -2%; NIH3T3 tox: -16%

What do the screens show for `COc1ccccc1C(=O)Nc1cccc(-c2nnc3n2CCCC3)c1`?
HEK cytotox: -4%; FLuc inh-1: inconclusive; GPT2 inh: inactive; hNpr1 antagonist: 3%; NIH3T3 tox: -24%

How did COc1ccc(-c2nc(-c3cccc(C(=O)O)c3)no2)cc1 do in these assays?
FLuc SDR no ATP: 1.1µM*; FLuc SDR ATP: 0.0031µM*; FLuc inh-2: 0.0025µM*

How did Nc1nc2c(ncn2COCCO)c(=O)[nH]1 do in these assays?
GPT2 inh: inconclusive; FLuc SDR no ATP: 18%; FLuc SDR ATP: 14%; FLuc inh-2: -1%

Results for COc1ccc(-c2cc(N3CCCC(NC(=O)c4ccc5ncccc5c4)C3)n[nH]2)cc1 (stereo unspecified) ?
HEK cytotox: inconclusive; FLuc inh-1: 3.2µM*; GPT2 inh: -22%; hNpr1 antagonist: -22%; NIH3T3 tox: inconclusive; FLuc SDR no ATP: 11%; FLuc SDR ATP: 6%; FLuc inh-2: 3.9µM*

Results for COc1ccc(-c2cc3c(=O)n(CCNC(=O)c4cccc(N(C)C)c4)ccn3n2)cc1 ?
HEK cytotox: inconclusive; FLuc inh-1: 3.5µM*; GPT2 inh: inactive; hNpr1 antagonist: -28%; NIH3T3 tox: -12%; FLuc SDR no ATP: 28%; FLuc SDR ATP: inconclusive; FLuc inh-2: inconclusive

What do the screens show for `COc1cccc(CN2CCC3(CC2)NCCc2c3[nH]c3ccc(OC)cc23)c1`?
HEK cytotox: inconclusive; FLuc inh-1: inactive; GPT2 inh: inactive; hNpr1 antagonist: 0%; NIH3T3 tox: inconclusive

How did c1ccc(CNc2nc(-c3ccccc3)no2)cc1 do in these assays?
HEK cytotox: inconclusive; FLuc inh-1: 14µM*; GPT2 inh: inactive; hNpr1 antagonist: inconclusive; NIH3T3 tox: inconclusive; FLuc SDR no ATP: 19%; FLuc SDR ATP: 14%; FLuc inh-2: inconclusive
